This is an account of results in PubChem BioAssay.

Test [1] can be described thus: inhibitors of TNFa-induced NFkB p65 translocation, primary screen, imaging, HUVEC, MLSMR starter and 10KST1 sets (AID 438;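 active = inhibition above 20% together with a positive visual image hit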;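 note: compound added about 3h40 before a 20 min TNFalpha stimulation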;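 for inhibition: signal is the nuclear over cytoplasmic p65 intensity ratio per well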). Particulars: HUVEC TNFa-induced p65 nuclear translocation; cell count: measured here: nuclei count (cytotoxicity indicator), at 2.08 µM; inhibition: at 2 µM, stronger effect = higher value, 0% TNFa-plus-vehicle, 100% no-TNFa wells.
Test [2] in a line: inhibitors of mutant huntingtin aggregation, primary screen, imaging, exon1htt(103Q)mCFP cells, high-content imaging (AID 483;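 active = visual image review flags a hit and inhibition of aggregation exceeds 20%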;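 note: compound exposure lasted 3 days before fixation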;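 for nuclei count: percent of the per-plate median nuclei count of sample wells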). Particulars: exon1htt(103Q)mCFP cell line, aggregate imaging, at 2 µM; inhibition of aggregation: stronger effect = higher value; nuclei count: measured here: cell count, toxicity.
Test [3] can be described thus: inhibitors of E-selectin induction by TNFa, primary screen, imaging, HUVEC, immunofluorescence, MLSMR starter and 10KST1 sets (AID 487;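 active = visually confirmed hit in the image check and inhibition above 20%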;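 for inhibition: signal is fraction of cell area covered by stained E-selectin grains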;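 for nuclei count: 100% = median nuclei count of all wells on the same plate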). Particulars: HUVEC TNFalpha-induced E-selectin immunofluorescence imaging, at 2 µM; inhibition: stronger effect = higher value; nuclei count: measured here: cell number, toxicity.
The target of test [4] is Voltage-gated potassium channel subunit beta-2 (Rattus norvegicus) (UniProt P62483). The test can be described thus: KvBeta enzyme negative modulators, primary screen, biochemical, NADPH fluorescence (AID 622;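 active = fluorescence slope higher than the sample average by over 3 SD, cut at about -0.22 in these data, passing the limit was not always enough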;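 note: slope of raw intensity against log time taken from 70 to 1610 s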). Particulars: recombinant KvBeta, 4-cyanobenzaldehyde reduction, at 10 µM, stronger effect = higher value.
Chain of Voltage-gated potassium channel subunit beta-2 (Rattus norvegicus) (P62483 whole entry, looked up): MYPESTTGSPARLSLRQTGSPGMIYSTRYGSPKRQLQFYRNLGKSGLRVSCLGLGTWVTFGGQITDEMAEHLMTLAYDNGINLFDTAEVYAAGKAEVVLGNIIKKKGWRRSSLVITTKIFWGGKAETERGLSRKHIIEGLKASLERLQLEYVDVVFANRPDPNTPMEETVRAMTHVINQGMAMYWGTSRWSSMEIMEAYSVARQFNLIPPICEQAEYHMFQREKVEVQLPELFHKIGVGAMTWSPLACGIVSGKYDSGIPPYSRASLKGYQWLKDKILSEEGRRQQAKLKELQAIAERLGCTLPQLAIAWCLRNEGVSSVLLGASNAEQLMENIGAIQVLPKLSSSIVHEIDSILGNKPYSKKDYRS
Test [5] has the same target. The test can be described thus: KvBeta positive modulators, primary screen, biochemical, NADPH fluorescence (AID 623).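 Note: fluorescence intensity change per second fitted from 20 to 320 s.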 Particulars: Recombinant KvBeta, NADPH fluorescence decrease slope, 10 min; at 10 µM; stronger effect = lower value.
In test [6] the target is Muscarinic acetylcholine receptor M4 (Homo sapiens) (UniProt P08173). The test can be described thus: compounds altering M4/GIRK thallium flux, either direction, primary screen, M4 allosteric agonist project, cell-based, HEK293 M4/GIRK, BTC-AM (AID 625;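 active = fluorescence slope after compound addition differing from the mean of all tested samples at 99.7% confidence, mostly higher but some lower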;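 note: thallium influx through GIRK channels coupled to M4 in HEK293 cells with BTC-AM dye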). Particulars: at 10 µM, actives lie on both sides.
Chain of Muscarinic acetylcholine receptor M4 (Homo sapiens) (P08173 whole entry, looked up): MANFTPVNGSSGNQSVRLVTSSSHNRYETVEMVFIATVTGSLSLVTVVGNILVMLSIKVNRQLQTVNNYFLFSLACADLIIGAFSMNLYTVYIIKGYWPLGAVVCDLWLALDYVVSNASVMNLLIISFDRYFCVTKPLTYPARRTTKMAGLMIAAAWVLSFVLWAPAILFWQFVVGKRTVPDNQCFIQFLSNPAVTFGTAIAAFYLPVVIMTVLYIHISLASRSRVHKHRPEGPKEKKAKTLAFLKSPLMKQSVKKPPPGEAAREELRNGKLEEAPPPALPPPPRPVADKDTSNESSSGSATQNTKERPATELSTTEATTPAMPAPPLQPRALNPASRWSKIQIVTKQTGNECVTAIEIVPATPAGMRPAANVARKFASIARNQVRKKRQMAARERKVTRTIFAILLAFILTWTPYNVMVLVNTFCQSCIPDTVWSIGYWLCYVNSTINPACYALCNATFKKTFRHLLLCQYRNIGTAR
The nature of test [7]: inhibitors of Sendai virus-induced IRF3 signaling, primary screen, TLR/RLR signaling modifier project, cell-based, Sendai virus stimulus, luciferase, 10K MLSCN set (AID 602276;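 active = inhibition at or above 50% at 10 µM; inactive = inhibition below 50%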;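 note: firefly luciferase from ISG56 promoter only with Renilla not read in this screen; 0% = Sendai virus plus DMSO and 100% = medium plus DMSO without virus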). Particulars: HEK293 RL24 IRF3 luciferase reporter, at 10 µM, stronger effect = higher value.
Test [8] is described as follows: inhibitors of poly I:C-induced TLR3 signaling, primary screen, cell-based, poly I:C stimulus, luciferase, 10K MLSCN set (AID 602277;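 active = inhibition of the reporter signal at or above 50%; inactive = inhibition below 50%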). Particulars: HEK293-TLR3 RL24 IRF3 luciferase reporter, at 10 µM, stronger effect = higher value.
Test [9] has as its target Alpha-2C adrenergic receptor (Homo sapiens) (UniProt P18825). The test can be described thus: modulators of alpha2C/GIRK thallium flux, primary screen, cell-based, HEK293 alpha2C/GIRK1/2 (AID 624;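 active = fluorescence slope after compound addition differing from the mean of all screened samples at 99.7% confidence, in either direction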;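 note: slope of fluorescence ratio to pre-addition baseline per second over 15 to 24 s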). Particulars: thallium flux BTC fluorescence, at 10 µM, actives lie on both sides.
Test [10] can be described thus: DUSP6 inhibitors restoring Erk phosphorylation by chemical complementation, primary imaging in DUSP6-transfected HeLa (AID 609;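 active = compounds giving at least 50% inhibition in the cell-based MKP-3 phosphatase rescue imaging test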;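 for inhibition: phospho-Erk level distribution per well compared with pooled transfected vehicle control wells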). Particulars: HeLa MKP-3 transfected, phospho-Erk imaging KS statistic, at 10 µM, cells stimulated with TPA for 15 min.
Test [11] has as its target Dual specificity protein phosphatase 6 (Homo sapiens) (UniProt Q16828). The test is described as above. Particulars: HeLa MKP-3 transfected, phospho-Erk imaging KS statistic; at 10 µM; stronger effect = higher value; cells stimulated with TPA for 15 min.

Structures are written as SMILES. Active and inactive are the calls of the source.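 Rule for the calls, unless noted: active = NADPH fluorescence slope more negative than the mean of all samples by about 3 SD, 99.7% confidence; inactive = the rest.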

Chain of Alpha-2C adrenergic receptor (Homo sapiens) (P18825 whole entry, looked up): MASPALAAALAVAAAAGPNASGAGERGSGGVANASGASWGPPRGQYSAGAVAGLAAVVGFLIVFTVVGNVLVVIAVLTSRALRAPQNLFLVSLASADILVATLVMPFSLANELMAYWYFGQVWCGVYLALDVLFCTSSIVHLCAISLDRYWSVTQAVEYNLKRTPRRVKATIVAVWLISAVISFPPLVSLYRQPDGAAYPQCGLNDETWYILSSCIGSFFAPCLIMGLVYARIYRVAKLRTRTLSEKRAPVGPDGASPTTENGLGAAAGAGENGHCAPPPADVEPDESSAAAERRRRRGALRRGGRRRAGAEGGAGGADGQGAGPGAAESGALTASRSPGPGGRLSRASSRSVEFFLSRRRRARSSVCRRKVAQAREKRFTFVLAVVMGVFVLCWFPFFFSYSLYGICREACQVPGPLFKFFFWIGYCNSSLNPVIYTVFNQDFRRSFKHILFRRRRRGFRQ
Chain of Dual specificity protein phosphatase 6 (Homo sapiens) (Q16828 whole entry, looked up): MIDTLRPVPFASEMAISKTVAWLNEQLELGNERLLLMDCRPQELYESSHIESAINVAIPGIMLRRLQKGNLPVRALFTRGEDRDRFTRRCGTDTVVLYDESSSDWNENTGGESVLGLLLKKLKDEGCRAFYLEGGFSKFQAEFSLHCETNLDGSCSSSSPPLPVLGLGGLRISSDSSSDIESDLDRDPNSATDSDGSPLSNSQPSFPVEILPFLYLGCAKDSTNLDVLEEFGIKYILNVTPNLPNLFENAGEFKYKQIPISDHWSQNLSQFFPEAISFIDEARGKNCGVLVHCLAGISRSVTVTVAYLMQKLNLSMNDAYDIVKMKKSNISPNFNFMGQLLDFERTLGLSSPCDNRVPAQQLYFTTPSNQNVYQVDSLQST

Consider `Cc1cc(-c2ccccc2)c2c3c(cn2n1)c(=O)n(C)c(=O)n3C`, for which, in [1], the cell count was determined as 386. The inhibition in test [1] is 2% (inactive); in [3], -14.4% (inactive); in test [7] it was 17.8% (inactive); in [8], 27.8% (inactive). Besides, the inhibition of aggregation in test [2] is -0.2% (inactive). The results for the nuclei count in test [2] and in [3] were 116% and 86.7%, respectively. Also, the fluorescence slope in [4] is -0.59 (inactive); in test [6], 0.00111 (inactive). Further, the NADPH fluorescence slope in test [5] was -1.7e-06 (inactive).

Regarding `CCOCCCNC(=O)CCNS(=O)(=O)c1ccc(C)cc1`, the cell count in test [1] stood at 547. For the same compound, the inhibition in test [1] was -15% (inactive); in test [7] it was -17.9% (inactive); in [8], 22.8% (inactive). Moreover, the inhibition of aggregation in test [2] was -10.7% (inactive). In addition, the nuclei count in [2] turned out to be 90.3%. Besides, the fluorescence slope in [4] was -0.411 (inactive). Also, in [5], the NADPH fluorescence slope was -3.1e-05 (inactive). Further, in test [9], the slope is 0.00305 (inactive).

Take `COc1cccc(-c2cc3nc4c(c(N5CCC6(CC5)OCCO6)n3n2)CCCC4)c1`: the cell count in test [1] was determined as 479. Moreover, the inhibition in test [1] was 10.2% (inactive); in test [7], -10.9% (inactive); in test [8], -32.3% (inactive). In addition, the inhibition of aggregation in test [2] was 18.9% (inactive). Moreover, the values for the nuclei count in test [2] and in [3] were 98.9% and 149%, respectively. For the same compound, the figures for the fluorescence slope in test [4] and in test [6] were -0.401 (inactive) and 0.00624 (inactive), respectively. The NADPH fluorescence slope in test [5] is 2.4e-05 (inactive).

As for `COc1ccc(OC)c(NC(=O)C2CCN(c3cc(-c4ccccc4)nc4ncnn34)CC2)c1`, the cell count in test [1] came to 449. Also, the inhibition is 2.1% (inactive) in [1], 15% (inactive) in test [7] and 15.1% (inactive) in test [8]. In addition, the inhibition of aggregation in test [2] was 17% (inactive). The results for the nuclei count in test [2] and in [3] were 95% and 150%, respectively. For the same compound, the fluorescence slope in test [4] was -0.528 (inactive); in [6], 0.00653 (inactive). For the same compound, in [5], the NADPH fluorescence slope is 1.4e-05 (inactive).

On to `Cc1cccc(N(C)C(=O)c2cc3cc4ccc(C)cc4nc3o2)c1`, for which, in test [1], the cell count was determined as 214. Besides, the inhibition in [1] is -0.3% (inactive); in [3], -24.7% (inactive); in test [7] it was 37.8% (inactive); in test [8], -34.7% (inactive). Also, the inhibition of aggregation in [2] is 11.5% (inactive). Besides, the nuclei count in test [2] stood at 92.4%; in [3], 109%. Moreover, the fluorescence slope in test [4] was -0.396 (inactive); in test [6], 0.00523 (inactive). The NADPH fluorescence slope in [5] was -2.9e-05 (inactive).

Take `O=C1CC(=O)N(Cc2cccs2)C(=O)N1`: the cell count in [1] worked out at 336. For the same compound, the inhibition is 4.7% (inactive) in test [1], 1.08% (inactive) in test [7] and 6.01% (inactive) in test [8]. Also, in [2], the inhibition of aggregation is 12.5% (inactive). Also, the values for the nuclei count in [2] and in test [3] were 98.3% and 116%, respectively. For the same compound, the figures for the fluorescence slope in [4] and in test [6] were -0.632 (inactive) and 0.00466 (inactive), respectively. The NADPH fluorescence slope in test [5] was 5.3e-05 (inactive).

Regarding `CC(C)[N+]1(C)[C@@H]2CC[C@H]1CC(OC(=O)C(CO)c1ccccc1)C2` (some centres undefined), the cell count in test [1] was 466. For the same compound, the inhibition in test [1] is -3.8% (inactive); in [3], -89.2% (inactive); in test [11] it was 25.7% (inactive); in test [7] it was -5.72% (inactive); in test [8], 28.4% (inactive). In addition, in test [3], the nuclei count was 94.7%. In addition, the z-score was 1.04 in test [10] (measured here: cell density z-score); -0.0729 in test [10] (measured here: nuclear c-Myc green intensity z-score); -1.49 in [10] (measured here: nuclear pErk red intensity z-score, stronger effect = higher value). Further, in [4], the fluorescence slope was -0.497 (inactive). Moreover, the NADPH fluorescence slope in [5] was -5.7e-05 (inactive). Further, the slope in test [9] was 0.00449 (inactive).

As for `Nc1nc(C(=O)N2CCOCC2)nn1S(=O)(=O)c1ccc(Cl)cc1`, the cell count in test [1] was found to be 177. In addition, the values for the inhibition in [1], in [7] and in test [8] were 23.2% (active), 11% (inactive) and 15.9% (inactive), respectively. In addition, the inhibition of aggregation in [2] is -3.7% (inactive). In addition, the results for the nuclei count in [2] and in test [3] were 103% and 145%, respectively. Moreover, the fluorescence slope in test [4] was -0.59 (inactive); in test [6], 0.00923 (inactive). Moreover, the NADPH fluorescence slope in [5] was -2.7e-05 (inactive).
